# Compound activity from PubChem BioAssay.
# MITF primary: MITF inhibitors, primary screen, biochemical, AlphaScreen, human; Microphthalmia-associated transcription factor (Homo sapiens), O75030; AlphaScreen MITF homodimerization, bead proximity signal; inhibition, % at 2.6 µM; 650,000 compounds, 0.91% hits; in the data active = inhibition above about 50%
# GPR151 ag: activators of human GPR151, primary screen, cell-based, PathHunter beta-arrestin, luminescence; G-protein coupled receptor 151 (Homo sapiens), Q8TDV0; PathHunter beta-arrestin GPR151 cells; activation, % at 11.2 µM; 650,000 compounds, 1% hits; AID 1508602, 2020; in the data active = activation above about 4.9%
# Target sequence (Q8TDV0 whole entry, looked up): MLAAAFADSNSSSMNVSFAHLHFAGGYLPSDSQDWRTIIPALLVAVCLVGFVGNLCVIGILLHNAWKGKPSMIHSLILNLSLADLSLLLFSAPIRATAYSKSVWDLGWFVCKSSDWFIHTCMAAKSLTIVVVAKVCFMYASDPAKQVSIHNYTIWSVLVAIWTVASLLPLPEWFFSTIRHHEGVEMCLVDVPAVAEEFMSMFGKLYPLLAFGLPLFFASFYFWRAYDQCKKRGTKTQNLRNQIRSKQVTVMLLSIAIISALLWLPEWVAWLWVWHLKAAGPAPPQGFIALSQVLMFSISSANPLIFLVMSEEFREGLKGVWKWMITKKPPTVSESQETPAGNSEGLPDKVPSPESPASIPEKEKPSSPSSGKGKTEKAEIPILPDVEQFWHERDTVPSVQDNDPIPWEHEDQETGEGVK
# TEAD-YAP block: TEAD-YAP interaction inhibition, primary screen, TEAD-YAP interaction inhibitor project, luminescence, HEK-TIYL cells; TEAD-Gal4/YAP UAS-luciferase luminescence; inhibition, % at 9.12 µM; 640,000 compounds, 1.4% hits; AID 1259422, 2018; in the data active = inhibition above about 32%
# FBW7 activator: FBW7 E3 ligase activators, primary screen, biochemical, AlphaScreen, human. F-box/WD repeat-containing protein 7 (Homo sapiens), Q969H0. AlphaScreen FBW7–phospho-cyclin E peptide binding, activator screen. normalized activity (activation), % at 26.1 µM. 650,000 compounds, 0.13% hits; in the data active = normalized activity above about 1.9%;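 also: purified mutant Fbw7 with reduced substrate affinity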
# MITF inh conf: MITF inhibitors, retest of hits, confirmation, biochemical, AlphaScreen, triplicate; AlphaScreen MITF homodimerization, biotin/His-MITF beads; inhibition, % at 2.6 µM; shares compounds with MITF primary; 4,700 compounds, 16% hits;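 active = inhibition above a cutoff derived from the DMSO control wells, cut at about 28% in these data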;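 also: inhibitors lower the bead chemiluminescence by keeping MITF from dimerizing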
# AlphaScreen DR: AlphaScreen optical interference compounds, dose response, counter-screen, biochemical, HTS; shares compounds with MITF primary; AlphaScreen optical interference counterscreen, cell-free; IC50, µM; 480 compounds, 6% hits; AID 1259373, 2018; call rule not given here
# AS interf ctr: AlphaScreen optical interference compounds, counter-screen for MITF inhibitor project, biochemical, triplicate. shares compounds with MITF primary. LysRS AlphaScreen counterscreen, signal interference. inhibition, % at 2.6 µM. 4,700 compounds, 7.6% hits;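 active = inhibition above a cutoff derived from the DMSO control wells, cut at about 30% in these data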
# Hits are given with their value; 0 = inactive; - = no result given. Compounds with a hit are over-represented: about 3.4% of the library has one in this group of screens.
SMILES,MITF primary,GPR151 ag,TEAD-YAP block,FBW7 activator,MITF inh conf,AS interf ctr,others
N/C(CC(=O)Nc1cccc(C(F)(F)F)c1)=N\O,0,0,0,0,-,-,
CS(=O)(=O)N1CCN(Cc2cccnc2)CC1,66.6,0,0,0,0,0,
Cc1ccc(NC(=O)O/N=C\c2ccncc2)cc1,0,0,0,0,-,-,
CCOc1ccc(S(=O)(=O)N(CC(N)=O)c2ccccc2)cc1,0,0,0,0,-,-,
Cn1c(CCNC(=O)CCc2nnc(Cc3c[nH]c4ccccc34)o2)nc2ccccc21,0,0,0,0,-,-,
CN(C)c1ccc(C(=O)NCc2ccc3c(c2)CCO3)cc1,0,0,0,0,-,-,
COc1ccc2c(c1)[C@@H]1C=CC[C@@H]1[C@H](c1ccc(C(=O)O)cc1)N2,0,0,0,0,-,-,
CN(C)C(=O)N1CCN(S(=O)(=O)c2cccc([N+](=O)[O-])c2)CC1,77,0,0,0,30,0,AlphaScreen DR=0
COc1ccccc1N1CCN(c2ccc(C(=O)O)cc2[N+](=O)[O-])CC1,0,0,0,0,-,-,
CCCC(=O)Nc1nnc(S(=O)(=O)N(CC)c2ccc(Cl)cc2)s1,0,0,0,0,-,-,
COc1cc(C(=O)N2CCN(C3CCC(c4ccccc4)CC3)CC2)cc(OC)c1OC (stereo unspecified),51,0,0,0,0,0,
C=CCNc1nc(-c2ccccn2)nnc1-c1ccccc1,70,0,0,0,69,100,
Cc1cccc(CC(=O)Nc2c3c(nn2-c2ccc(F)cc2)CS(=O)C3)c1 (stereo unspecified),88,0,0,0,0,0,
COc1ccc(/C=C/C(=O)NCCSC(C)(C)C)cc1,0,0,0,0,-,-,
CN1CCN(CC(=O)Nc2ccc(C(F)(F)F)cc2)CC1,67,0,0,0,0,0,
COc1cccc(CN2CCCC(C(=O)N3CCc4ccccc4C3)C2)c1 (stereo unspecified),60,0,0,0,0,0,
Cc1cc(OCCn2ccnc2)cc(C(C)C)c1,57,0,0,0,0,0,
C=CCc1cccc(OC)c1OCCOCCn1ccnc1,53.8,0,0,0,0,0,
CN1CCCN(Cc2cccc3ccccc23)CC1,52,0,0,0,0,0,
O=C(NCCN1CCOCC1)c1cccc(CN(C(=O)c2nc3ccc(-c4cn[nH]c4)cc3s2)C2CC2)c1,65.8,0,0,0,72.7,0,AlphaScreen DR=0
Cc1ccc(NC(=O)CCN2CCC(C)CC2)cc1,0,0,0,2.3,-,-,
CCOC(=O)c1cnc(-n2[nH]c3c(c2=O)CCCC3)[nH]c1=O,88,0,0,0,47,64,
Cc1ncc(CO)c(/C=N/Nc2nc3ccccc3o2)c1O,65,0,0,0,0,47,
COc1ccc(-n2nc(C(=O)NCC(=O)N3CCCCC3)c3ccccc3c2=O)cc1OC,0,0,0,0,-,-,
CCc1cccc(NC(=O)c2[nH]c(C)c(C(C)=O)c2CC)c1,0,0,0,0,-,-,
SMILES,MITF primary,GPR151 ag,TEAD-YAP block,FBW7 activator,MITF inh conf,AS interf ctr,others
CC1CCCCN1C(=O)c1ccc(Oc2cnccn2)cc1 (stereo unspecified),75.4,0,0,0,0,0,
Cc1cc(=O)[nH]c(SCC(=O)Nc2ccc(Br)cn2)n1,0,0,0,0,-,-,
CCOC(=O)C1(CCC(C)C)CC(CSC(=N)N)OC1=O (stereo unspecified),0,0,0,0,-,-,
CCN1CCN(CCCOc2cccc(C(F)(F)F)c2)CC1,56.4,0,0,0,0,0,
COC(=O)C(C)NC(=O)C(Cc1c[nH]c2ccccc12)NC(C)=O (stereo unspecified),0,0,0,0,-,-,
COc1ccc2c(=O)c(-c3ccccc3)coc2c1,0,0,0,0,-,-,
CN(C)c1ccc(NC(=O)CSc2nnc(NC(=O)C(C)(C)C)s2)cc1,0,0,0,0,-,-,
O=C(N/N=C\c1cccc([N+](=O)[O-])c1)c1ccc(O)cc1,0,0,0,0,-,-,
O=C(/C=C/c1ccc(-c2cccc(C(F)(F)F)c2)o1)c1ccco1,78,0,0,0,70,0,AlphaScreen DR=0
CCOC(=O)/C(C#N)=C\c1[nH]c(C)c(C(=O)OCC)c1OC,0,0,0,0,-,-,
COc1cc(CN2CCN(Cc3cccc(Cl)c3)CC2)c([N+](=O)[O-])cc1OC,56.5,0,0,0,0,0,
CCCCC(=O)Nc1nnc(COC)s1,0,0,0,0,-,-,
O=c1/c(=C\c2ccccc2)sc2nc(-c3ccncc3)nn12,0,0,0,0,-,-,
COc1ccc(C(=O)O)cc1S(=O)(=O)N1CCCCC1,0,0,0,0,-,-,
CCOC(=O)c1c(-c2ccc(OC)c(OC)c2)csc1NC(=O)CCN1CCN(C)CC1,81,0,0,0,0,0,
O=[N+]([O-])c1cccc(CN2CCN(S(=O)(=O)c3ccc(Cl)cc3)CC2)c1,64,0,0,0,0,0,
COCCN1C(=O)CC[C@@]23C1=NC(C(=O)OC)=C(C(=O)OC)[C@@H]2N(Cc1ccccc1)c1ccccc13,0,0,-,0,-,-,
O=C1NCCN1c1ccc(CC(=O)N2CCC[C@@H]3CN(Cc4cccs4)CC[C@H]32)cc1,0,0,0,0,-,-,
C[C@@H]1CCC2C(=O)O[C@H](CN=[N+]=[N-])CN2[C@H]1c1ccc(Br)cc1 (stereo partly specified),0,0,-,0,-,-,
CCCCOc1ccc(-c2nn(-c3ccccc3)cc2/C=c2\sc3nc(-c4ccc(Br)cc4)nn3c2=O)cc1C,0,0,0,0,-,-,
O=C1NC(=O)/C(=C\c2ccc(O)cc2O)S1,83,0,0,0,81,0,AlphaScreen DR=0
CN(CC1COCCO1)C(=O)CCc1nnc(Cc2cccc(C(F)(F)F)c2)o1 (stereo unspecified),0,0,0,0,-,-,
CCCc1[nH]n(-c2ccc(F)cc2)c(=O)c1C=NCCc1ccc(OC)cc1,0,0,0,0,-,-,
Cc1ccc(NC(=O)C(=O)NCC2CCCN2S(=O)(=O)c2cccs2)cc1C (stereo unspecified),0,0,0,0,-,-,
COCCCNCCCCOc1c(Cl)cc(C)cc1Br,58,0,0,0,0,0,
SMILES,MITF primary,GPR151 ag,TEAD-YAP block,FBW7 activator,MITF inh conf,AS interf ctr,others
O=C(Cn1cc(C(=O)c2ccco2)c2ccccc21)NCc1cccnc1,67,0,0,0,62,0,AlphaScreen DR=0
Fc1cccc(CN2CCN(CC3CC4C=CC3C4)CC2)c1 (stereo unspecified),71,0,0,0,0,0,
Cc1cccc(NC(=O)CCC(=O)OCC(=O)c2ccc([N+](=O)[O-])cc2)c1,0,0,0,0,-,-,
OCCNc1nc(Nc2ccc(C(F)(F)F)cc2)nc2c1ncn2C1CCCCC1,0,0,0,0,-,-,
COc1ccc(Cl)cc1NC(=O)c1sc2ncn(CC(=O)N3CCC(C)CC3)c(=O)c2c1C,0,0,0,0,-,-,
COc1cc(N)c2nccc(C)c2c1OC,97,0,0,0,119,59,
CCOc1nnnn1-c1ccccc1,0,0,0,0,-,-,
O=[N+]([O-])c1ccc(S(=O)(=O)N2CCN(CCCc3ccccc3)CC2)cc1,56,0,0,0,0,0,
CC(C)(C)C(=O)N1CCC(c2nc3c(nnn3Cc3ccccc3)c(=O)[nH]2)CC1,71,0,0,0,0,0,
CN(C)/C=C/C=C/C(=O)c1cccc(C(=O)/C=C/C=C/N(C)C)c1O,56,0,0,0,79,0,AlphaScreen DR=0
